Experimental data from PubChem BioAssay AID2013 (Sanford-Burnham Center for Chemical Genomics, 2009).
The campaign covered roughly 290,000 compounds. About 370 (0.13%) were called active. The sample holds actives, similar compounds and a random draw of the others, so the mix is not that of the screen.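 The calls were made as follows: active = spots per cell inhibited over 60%, with over 100 cells counted and total cytoplasm intensity under 500,000; inconclusive = wells with under 100 cells, flagged as likely toxic; inactive = the rest.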 Measured potencies and affinities stand elsewhere.

biological target: G-protein coupled receptor 55 (Homo sapiens) (UniProt Q9Y2T6); assay: GPR55 antagonists blocking LPI-driven arrestin recruitment, primary screen, imaging, U2OS, beta-arrestin-GFP, LPI agonist (AID 2013); conditions: U2OS GPR55 beta-arrestin-GFP translocation imaging, LPI antagonism; at 10 µM; active compounds read high;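 also: U2OS cells stably carrying GPR55 and arrestin-GFP stimulated by 5 µM LPI near EC80; imaged beta-arrestin-GFP aggregate spots per cell after agonist stimulation; plate controls were LPI-stimulated DMSO wells for no effect and DMSO wells without LPI for full effect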
Sequence (Q9Y2T6 whole entry, looked up): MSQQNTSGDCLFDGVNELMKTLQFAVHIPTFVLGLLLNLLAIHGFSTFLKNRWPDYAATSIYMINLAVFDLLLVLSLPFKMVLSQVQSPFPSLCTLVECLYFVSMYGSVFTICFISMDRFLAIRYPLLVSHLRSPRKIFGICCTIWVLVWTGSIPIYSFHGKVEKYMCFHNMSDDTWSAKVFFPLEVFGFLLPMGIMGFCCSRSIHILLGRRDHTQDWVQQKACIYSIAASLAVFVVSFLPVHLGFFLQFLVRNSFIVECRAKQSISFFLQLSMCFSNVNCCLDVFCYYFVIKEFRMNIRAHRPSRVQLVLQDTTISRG

| SMILES | inhibition |
| --- | --- |
| Cn1c(=O)c2c(ncn2Cc2nnc(N)s2)n(C)c1=O | 3.3% (inactive) |
| O=C(COC(=O)CCC(=O)c1cccs1)NC(=O)c1ccc(OC(F)F)cc1 | 6.3% (inactive) |
| COc1cc2ncc(C(=O)c3ccccc3)c(N3CCN(Cc4ccccc4)CC3)c2cc1OC | 3.4% (inactive) |
| Cc1ccc(/C=C/C(=O)O)cc1S(=O)(=O)N1CCCc2ccccc21 | 9.5% (inactive) |
| CN1CCN(C(=S)SCC(=O)N2CCCc3ccccc32)CC1 | 23.2% (inactive) |
| COc1cc(CNCCO)cc(Cl)c1OCc1ccccc1Cl | 14.7% (inactive) |
| Cn1ccnc1SCC(=O)N1CCc2ccccc21 | -2.6% (inactive) |
| CCCCNS(=O)(=O)c1cccc(S(=O)(=O)N2CCCC2)c1 | 11.2% (inactive) |
| COC(=O)c1ccccc1NC(=S)NC(=O)c1ccc2c(c1)OCO2 | 7.9% (inactive) |
| COc1ccc(Oc2c(-c3ccc(O)cc3O)n[nH]c2C)cc1 | 11% (inactive) |
| Clc1nc(CN2CCOCC2)nc2sc3c(c12)CCC3 | 19% (inactive) |
| CC1CC(N(C(=O)c2ccco2)c2ccccc2)c2ccccc2N1 (stereo not given) | 10.3% (inactive) |
| CCOc1ccccc1CNS(=O)(=O)c1ccc(-c2cnc(C3CC3)o2)cc1 | 99.5% (inactive) |
| N=c1c(C(=O)NCc2ccco2)cc2c(=O)n3ccccc3nc2n1C1CCCC1 | 7.5% (inactive) |
| CC1=CC(=C(C#N)C#N)C=C(C)N1CCN1CCN(C(=O)Nc2cccc(Cl)c2)CC1 | 3.5% (inactive) |
| O=C1C=CC(=O)N1Cc1ccccc1 | -45% (inactive) |
| CC(=O)Oc1ccc2c(c1)Oc1cc(OC(C)=O)ccc1C21OC(=O)c2ccccc21 | 9.9% (inactive) |
| Cc1c(NC(=O)CN2C(=O)NC(CCc3ccccc3)C2=O)c(=O)n(-c2ccccc2)n1C (stereo not given) | 13.9% (inactive) |
| CCOC(=O)N1CCN(Cc2nc3c(c(=O)n(C)c(=O)n3C)n2CCC(C)C)CC1 | -1.3% (inactive) |
| Cc1cccc(NC(=O)C2CC(O)CN2C(=O)Oc2ccccc2)c1 (stereo not given) | 2.6% (inactive) |
| Cc1ccc(NC2=C/C(=N/S(=O)(=O)c3cccs3)c3ccccc3C2=O)cc1 | 16% (inactive) |
| COc1ccc(S(=O)(=O)CC(=O)c2cc3cccc(C)c3oc2=O)cc1 | -0.3% (inactive) |
| Cc1cc2nc(-c3ccc[nH]c3=O)n(Cc3cccc(F)c3)c2cc1C | 8.3% (inactive) |
| CN(C)c1ccc(/C=N/n2c(COc3ccccc3)n[nH]c2=S)cc1 | 1.6% (inactive) |
| COc1ccc(S(=O)(=O)N(CC(=O)N2CCCCCC2)c2ccccc2OC)cc1 | 9.8% (inactive) |

| SMILES | inhibition |
| --- | --- |
| COc1ccc(C(=O)N2N=C(c3cccs3)CC2c2ccccc2O)cc1 (stereo not given) | 54.1% (inactive) |
| O=C(NCCCn1ccnc1)c1cc(C2CC2)on1 | -6.4% (inactive) |
| COc1ccc(C)cc1NC(=O)CCNS(=O)(=O)c1cccc2nonc12 | 6.9% (inactive) |
| COc1ccc(-n2cc3c(-c4cccc(Br)c4)nnc(C)c3n2)cc1 | 45.1% (inactive) |
| COC(=O)c1sccc1NC(=S)N1CCCCC1 | -4.6% (inactive) |
| CCOC(=O)N1CCN(C(=O)CS(=O)Cc2nc(-c3cccc(C)c3)oc2C)CC1 (stereo not given) | -4.3% (inactive) |
| COc1ccc(C(=O)NCC2(c3ccc(OC)c(OC)c3)CCCC2)c(OC)c1 | -8.5% (inactive) |
| CC/C(=N/N=C(\CC)c1ccccc1)c1ccccc1 | 20.4% (inactive) |
| COc1ccc(/C=C/c2nc3ccccc3n2C)cc1 | -8.1% (inactive) |
| Cc1ccc(/C=c2\s/c(=C(/C#N)C(=O)N3CCCC3)n(Cc3ccco3)c2=O)s1 | 5.1% (inactive) |
| CCN1CC2=C(OC(N)=C(C#N)C2c2cccs2)/C(=C\c2cccs2)C1 (stereo not given) | 13.2% (inactive) |
| CSCCNC(=O)c1ccc2nc(C3CCCCC3)oc2c1 | 4.5% (inactive) |
| COCCN=C1N[C@@H](c2ccccc2)C(C(=O)OC)=C(C)N1Cc1ccccc1 | 31.4% (inactive) |
| CCN1C(=O)C(O)(C2COC(C)(C)CC2=O)c2ccccc21 (stereo not given) | 7.4% (inactive) |
| O=C(NC(=S)Nc1ccccc1N1CCOCC1)c1ccccc1F | 16.2% (inactive) |
| CCOC(=O)c1c(NC(=O)C2=C(C)NC(=S)NC2c2ccccc2C(F)(F)F)sc(C)c1C (stereo not given) | 5.6% (inactive) |
| Cc1nc(-c2ccc(Cl)cc2)sc1C1(C)CC(c2cccc(Cl)c2)=NO1 (stereo not given) | 2.4% (inactive) |
| O=C(O)c1ccc(Nc2cc(Cl)c3nonc3c2[N+](=O)[O-])cc1 | 15.1% (inactive) |
| Nc1ccc(N2CCCCC2)c(S(=O)(=O)Nc2ccc(Cl)cc2)c1 | 16.6% (inactive) |
| Cc1ccc(-c2noc(CSc3nnc(Cc4cccs4)n3-c3ccccc3)n2)cc1 | 16.9% (inactive) |
| CCOC(=O)CCNC(=O)N1CCCC(N(C)CCc2ccc(OC)c(OC)c2)C1 (stereo not given) | 6.3% (inactive) |
| CC(=O)c1ccc(NC(=O)CCc2c(C)nn(-c3ccc(N4CCOCC4)nn3)c2C)cc1 | 4.4% (inactive) |
| COc1cc(/C=C2\C(=O)N(c3ccc(NC(C)=O)cc3)N=C2c2ccccc2)ccc1O | 89.7% (active) |
| CC(C)CC(=O)Nc1ccccc1Oc1ccccc1 | -0.5% (inactive) |
| CCOc1ccc(OCc2ccc(C(=O)N3CCCCC3)o2)cc1 | 18.5% (inactive) |
